Screening results: PubChem, Broad Institute
Tg IFNy HTS – T. gondii growth inhibition under IFN-gamma; activity change, negative = inhibition, % (test concentration not listed); Toxoplasma gondii growth in IFN-gamma-treated host cells; active compounds read low; 69,000 tested, 3.8% active; in the data active means activity change below about -70%, passing the limit was not always enough;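 further: host cells are HeLa cells infected with Toxoplasma gondii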
* = called active by the depositor; i = inactive. Many of the other results were omitted from the sample, so hits are more common in it than they were.

SMILES	Tg IFNy HTS
COc1ccc(C(=O)N(c2ccc(F)cc2)C2(C(=O)NCc3ccccc3)CCN(C(C)=O)CC2)cc1	-4.5
CCN1CCN(Cc2ccc(NC(=O)CN3C(=O)CCc4cc(Br)ccc43)cc2)CC1	-92.3*
CCOc1cccc(C2c3[nH]c4ccccc4c3CCN2C(=O)c2ccccc2OC)c1 (centres undefined)	-105.1*
CCn1c(=O)c(-c2nc(-c3cccc(OC)c3OC)no2)c(O)c2ccccc21	12.2
COC(=O)c1cc2n(n1)CCCN(Cc1c[nH]c3c(C)cccc13)C2	-5.7
O=C(c1cc2n(n1)CCCN(c1ccncc1F)C2)N1CCOCC1	2.7
CCN(CC)c1nc(Nc2ccc(OC)cc2)nc(Nc2ccc(OC)cc2)n1	-97.5*
CCOc1ccc(S(=O)(=O)N2CCc3nc(-c4cccc(OC)c4)sc3C2)cc1	-23.3
CC(CN(C)C)CN1c2ccccc2Sc2ccccc21 (centres undefined)	6.5
Cc1ccc(NC2(C(=O)NC3C=CS(=O)(=O)C3)CCCCC2)cc1 (centres undefined)	190.5
Cc1ccnc(N2CCC(CO)(Cc3cccc(F)c3)CC2)n1	-10.1
COc1ccc(-c2nc3c(s2)CN(S(=O)(=O)c2ccc(C(C)(C)C)cc2)CC3)cc1	-0.7
Cc1ccc(NC(=O)Cn2c(=O)cc(-c3nc(C(C)C)no3)c3ccccc32)cc1F	36.8
CN1CCC2(CN(C(=O)c3ccc4c(c3)OCO4)C2)OCC1C(=O)O (centres undefined)	-36.0
CC[C@@]1(O)C(=O)OCc2c1cc1n(c2=O)Cc2c-1nc1cc(F)c(C)c3c1c2[C@@H](N)CC3	-86.2*
CC1CCN(S(=O)(=O)c2ccc3c(c2)CCC(=O)N3CC(=O)Nc2ccc(Cl)cc2)CC1	-91.8*
CCc1nccc(-c2c(-c3ccccc3)ncn2CC2(CO)CCOCC2)n1	-82.6*
Cc1c(C)n(C(=O)CSc2nnc(-c3ccccc3)o2)c2ccccc12	6.4
COCCSc1nnc(NC(=O)COc2ccc3c(c2)OCO3)s1	-83.0*
COc1ccc(S(=O)(=O)Nc2ccc3c(c2)C(=O)N([C@@H](C)CO)C[C@@H](C)[C@H](CN(C)S(=O)(=O)c2ccc(Cl)cc2)OCCCC[C@@H](C)O3)cc1	-59.1
Cc1ccc(S(=O)(=O)N=Nc2c(O)[nH]c3ccccc23)cc1	30.8
CN1CCN(CCC=C2c3ccccc3Sc3ccc(S(=O)(=O)N(C)C)cc32)CC1	78.4
Cn1cc(CN2C[C@H]3CCCO[C@H]3[C@H](NS(C)(=O)=O)C2)cn1	-2.4
Cn1c2ccccc2c2n[nH]c(=O)nc21	-105.2*
Cc1nc2ccccn2c1CC(=O)N1CCCC(c2ccc(Cc3cccc(F)c3)cn2)C1 (centres undefined)	-15.2
SMILES	Tg IFNy HTS
CO[C@@H]1CN(C)C(=O)c2ccc(NC(=O)Nc3cc(F)ccc3F)cc2OC[C@H](C)N(C(=O)c2ccccn2)C[C@@H]1C	2.5
COc1cccc(CN2CC[C@]3(CCC[C@@H]3C(=O)N3CCOCC3)C2)c1	3.5
c1ccc(-c2ccc3c(n2)CCc2ccccc2-3)cc1	225.5
CCN(C)C(=O)c1cnc(-c2noc3cc(N4CCCCC4)ccc23)s1	-43.8
CC(C)C(NC(=O)c1cc(COc2ccccc2)[nH]n1)c1nccn1C (centres undefined)	-10.9
Cc1cc(C)cc(NC(=S)Nc2ccc(Oc3ccc(OC(F)(F)F)cc3)cc2)c1	-105.5*
CC1CN(CC(=O)NCc2ccc3c(c2)OCO3)Cc2cc(Cl)ccc2O1 (centres undefined)	2.9
O=C(NCc1nncn1C1CCCCC1)c1cccc2ccnn12	66.9
Cc1nc(-c2ccc(F)cc2)sc1-c1ccc(SCC#N)nn1	105.7
Cc1nc(S(=O)(=O)N2CCC3(CCCN(C)C3=O)C2)cn1C (centres undefined)	3.4
COc1ccc(-c2nc(CNS(=O)(=O)c3ccc(F)cc3)c(C)o2)cc1	32.6
CCOC(=O)c1nc(N(C)c2ccccc2F)c2ccccc2n1	41.7
CSc1ccc(-c2noc(-c3c(O)c4cc(C)ccc4[nH]c3=O)n2)cc1	17.3
COc1ccc([C@@H]2CN(C(=O)c3cccs3)C[C@H]2C(=O)O)cc1	-14.0
Cc1cnn(Cc2nc(-c3ccc(NC(=O)c4ccc(Cl)cc4)cc3)oc2C)c1	-86.9*
CO[C@H]1CN(C)C(=O)c2cc(NC(=O)c3nc4ccccc4s3)ccc2OC[C@@H](C)NC[C@@H]1C	-69.4
Cc1ccc(-c2nnc(-c3nc(NCc4cccc(C)c4)c4ccccc4n3)o2)cc1	23.7
CC1(C)CC(=O)c2c(nc3ccccc3c2N)C1	22.8
NCC(=O)Nc1ccc(-c2cccc(C(F)(F)F)c2)cc1F	-57.3
Cc1cc(F)ccc1NC(=O)c1c(O)c2ccccc2n(-c2ccccc2)c1=O	16.4
O=C(NCC1CC(=O)N(C2CC2)C1)C(=O)c1cccs1 (centres undefined)	-46.2
CCc1nc2cc(NC(=O)COc3ccccc3-c3nc(C)no3)ccc2n1CC	-74.5*
COc1ccccc1N1CCN(CCCCNC(=O)c2ccc(-c3ccc(C(C)=O)cc3)cc2)CC1	7.2
CCc1nc(C)sc1C(=O)N(C)Cc1noc(C2CCC2)n1	3.8
Cc1ccccc1-c1ccc2c(-c3ncc(C(=O)NCCN(C)C)s3)noc2c1	-53.8
SMILES	Tg IFNy HTS
Cc1oc(-c2ccccc2)nc1Cn1ccn2nc(-c3ccc4c(c3)OCO4)cc2c1=O	-15.2
Cc1[nH]c2c(CN3CCC(CNS(C)(=O)=O)C3)cccc2c1C (centres undefined)	53.9
O=C(Nc1ccc(N2CCCCC2)c(C(F)(F)F)c1)c1ccc(Cn2ccnc2)o1	-56.4
CC(=O)N1N=C(c2ccc3ccccc3c2)OC1c1cccc(Cl)c1 (centres undefined)	-51.3
CCOc1ccc(CCNC(=O)c2nc(N3CCCC3)c3ccccc3n2)cc1OCC	-62.7
CC(=O)OCC(=O)[C@H]1CC[C@H]2[C@@H]3CC=C4C[C@@H](O)CC[C@]4(C)[C@H]3CC[C@]12C	-34.9
O=C1OC(=O)C2C1[C@@H]1CC[C@H]2O1 (some centres undefined)	-76.9*
COC(=O)c1c(NCCc2cccs2)c2cccc(Cl)c2[nH]c1=O	-85.7*
Cc1nn(C)cc1C(=O)N1CCCC1(C)C(=O)NC1CCCC1 (centres undefined)	8.3
Cc1nc(C)c(C(=O)N2CCC(C(=O)N3CCCCCC3)C2)o1 (centres undefined)	-11.0
Cc1ccc(O)c(CN(Cc2cccnc2)Cc2ccc3c(c2)OCO3)n1	-25.1
O=C(CSc1nnc(-c2ccco2)o1)N1c2ccccc2Sc2ccc(Cl)cc21	15.2
CC(=O)Nc1ccc(Cl)c(C(=O)Nc2cnc3n2CCCC3)c1	7.8
